In the library only some 1.7% were active in any assay of this set; here they are far more common.
Measles CPE: protection of cells from measles virus. Measles virus-infected cells, CPE protection, absorbance. protection (pct of control), % at 4 µM. actives 1.5% (n = 140,000). AID 841; in the data active = protection mostly above about 24%, no sharp cut-off; inactive = mostly below about 26%
PTPN22 inh 2: LYP (human) phosphatase inhibition; Q9Y2R2; recombinant LYP catalytic domain, DiFMUP fluorescence; inhibition, % at 2 µM; actives 0.21% (n = 96,000); AID 640;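 active = inhibition at 2 µM at or above a set limit, the screen mean plus 3 SD, cut at about 24% in these data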
Target sequence (Q9Y2R2 whole entry, looked up, the tested form may be a part): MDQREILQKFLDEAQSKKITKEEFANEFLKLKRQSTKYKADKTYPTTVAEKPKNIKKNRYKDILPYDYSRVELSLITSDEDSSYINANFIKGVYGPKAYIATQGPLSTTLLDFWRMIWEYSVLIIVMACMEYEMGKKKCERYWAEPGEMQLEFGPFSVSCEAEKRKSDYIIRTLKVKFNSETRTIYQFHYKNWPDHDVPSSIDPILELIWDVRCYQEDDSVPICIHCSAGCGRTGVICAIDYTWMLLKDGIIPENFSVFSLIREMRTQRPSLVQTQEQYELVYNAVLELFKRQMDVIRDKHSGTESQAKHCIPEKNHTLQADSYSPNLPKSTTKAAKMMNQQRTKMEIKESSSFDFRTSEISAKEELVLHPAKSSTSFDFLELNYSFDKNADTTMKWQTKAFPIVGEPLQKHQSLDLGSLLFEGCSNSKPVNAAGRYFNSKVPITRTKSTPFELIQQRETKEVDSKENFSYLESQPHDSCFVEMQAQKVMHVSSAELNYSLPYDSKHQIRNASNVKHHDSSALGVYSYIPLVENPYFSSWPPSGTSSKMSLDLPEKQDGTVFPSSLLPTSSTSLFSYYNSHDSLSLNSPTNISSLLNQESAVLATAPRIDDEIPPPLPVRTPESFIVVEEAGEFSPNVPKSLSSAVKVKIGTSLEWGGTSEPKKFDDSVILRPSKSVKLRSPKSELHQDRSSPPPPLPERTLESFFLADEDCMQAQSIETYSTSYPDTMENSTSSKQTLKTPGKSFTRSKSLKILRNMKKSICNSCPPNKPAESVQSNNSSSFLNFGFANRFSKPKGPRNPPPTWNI
LYP act: activators of human LYP (PTPN22) phosphatase; activation, % at 2 µM; AID 697; recombinant LYP, DiFMUP fluorescence; 0 = plate median, 100 = signal doubled; actives 0.11% (n = 96,000);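 active = activation at 2 µM above a set limit, the mean plus 5 SD, cut at about 37% in these data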
Numbers stand for hits; 0 = inactive; - = not tested or not shown.

SMILES	Measles CPE	PTPN22 inh 2	LYP act
CCOC(=O)c1[nH]c2ccccc2c1NC(=O)CN1CCCCC1	0	0	0
CS(=O)(=O)Nc1cccc(C(=O)CC2(O)C(=O)Nc3ccc(Br)cc32)c1 (stereo not given)	34.5	0	0
CC(=O)NCCOc1cccc(OCCNC(C)=O)c1	0	0	0
COc1ccc(-c2cc(C(=O)NCCc3ccccc3)no2)cc1OC	0	0	0
CCCn1nnnc1SCC(=O)N1CCOCC1	0	0	0
O=C(CCNc1ccc(Cl)cc1)c1cccs1	0	-	-
COc1ccccc1OCC(=O)Nc1ccc(S(=O)(=O)N2CCCCCC2)cc1	0	0	0
CCOC(=O)CNC(=O)c1c2c(nc3ccccc13)CCCC2	0	0	0
C[C@H](NC(=O)c1ccccc1Cl)C(=O)OC(C(=O)Nc1cc(C(F)(F)F)ccc1Cl)c1ccccc1 (stereo not given in full)	58	0	0
O=C(CCNc1cc(Cl)cc(Cl)c1)c1cccs1	45.2	0	0
CCCCN(C(=O)CSc1nnc(Nc2ccc(C)c(C)c2)s1)c1c(N)n(Cc2ccccc2)c(=O)[nH]c1=O	0	26.5	0
CC1CCC(NC(=O)C2c3ccccc3C(=O)N2CCCN2CCOCC2)CC1 (stereo not given)	0	0	0
CCCCNc1c(C(=O)OCC)c(=O)[nH]c2ccccc12	0	0	0
C=CCSc1nnc(NC(=O)c2nc(SCC)ncc2Cl)s1	0	0	0
COc1ccccc1/C=N/NC(=O)CCSc1ccccc1	0	-	-
O=C(CSc1nnc(-c2cccnc2)n1Cc1ccco1)c1ccccc1	0	0	0
COc1cc(/C=N/OCC(=O)NC23CC4CC(CC(C4)C2)C3)ccc1OCc1ccccc1	49	-	-
Cc1nc2nc(C)c(CCC(=O)N3CCc4ccccc43)c(C)n2n1	0	0	0
c1cn(C23CC4CC(CC(C4)C2)C3)cn1	0	0	0
CCOC(=O)CCSc1nc(C)c2cc(C)ccc2n1	0	0	0
CS(=O)(=O)N(Cc1ccc(C(=O)NCCSCc2ccco2)cc1)c1ccccc1	0	0	0
CCC(CC)C(=O)Nc1cc(C)c2c(=O)oc3ccccc3c2n1	0	0	0
COc1cc(CCN2C(=O)N[C@@H](CCc3ccccc3)C(C(C)=O)=C2C)cc(OC)c1OC	28.8	-	-
O=c1c2ccccc2nc(-c2ccco2)n1Cc1ccccc1	0	0	0
CCOC(=O)N/N=C(/C)c1ccc([N+](=O)[O-])o1	83	0	0
SMILES	Measles CPE	PTPN22 inh 2	LYP act
CC(C)Oc1ccc(C(CC(=O)NCc2ccco2)c2ccccc2)cc1 (stereo not given)	24.1	0	0
O=C(CNC(=O)c1cc2ccccc2o1)NCc1cccs1	0	0	0
COc1ccc(OC)c(Nc2nc3nonc3nc2N2CCCCC2)c1	0	0	0
CCCCC1C(=O)N(c2ccccc2)N(c2ccccc2)C1=O	59.8	-	-
O=C1CC(NNc2nc3ccccc3s2)C(=O)N1c1ccccc1 (stereo not given)	0	0	0
CC1CCCC(C)N1S(=O)(=O)c1ccc(NC(=O)c2ccccc2C(=O)N2CCOCC2)cc1 (stereo not given)	0	0	0
COc1ccc2c(c1)-c1c(ssc1=S)C(C)(C)N2C(=O)CSC1=NCCS1	0	0	0
COc1cc(C)c(C)cc1S(=O)(=O)N1CCCCC1c1cccnc1 (stereo not given)	51.1	0	0
COc1ccc(-c2noc(=O)[nH]2)cc1	0	-	-
O=C1Nc2ccc(S(=O)(=O)NCc3ccccn3)c3cccc1c23	0	0	0
CCC(=O)N1CCc2cc(S(=O)(=O)NC(C(=O)NCc3ccc(C)cc3)C(C)C)ccc21 (stereo not given)	0	0	0
CCC(CO)NCc1ccc(OCC(=O)Nc2cccc(C(F)(F)F)c2)c(OC)c1 (stereo not given)	0	-	-
CCSc1nnc(-c2ccc(Cl)cc2Cl)o1	0	0	0
CCOC(=O)C1=C(C)NC(C)=C(C(=O)OCC)C1c1nc2ccccc2[nH]1	-	0	0
O=C(NCC(c1cccs1)N1CCOCC1)c1ccccc1NS(=O)(=O)c1cccc([N+](=O)[O-])c1 (stereo not given)	31.6	-	-
CCOC(=O)CON1C(=O)C(C)(C)N(OCC(=O)OCC)C(=O)C1(C)C	0	0	0
Cc1ccc(C2CC(c3ccc(Cl)cc3)=NNC2=O)cc1 (stereo not given)	49.0	0	0
CCCCCc1c(C)nc(NCc2ccccc2)[nH]c1=O	36.6	-	-
CCOC(=O)N1CCN(C(=O)c2ccc3c(=O)n(Cc4ccc(Cl)cc4)c(=S)[nH]c3c2)CC1	0	0	0
O=C(Cc1cccs1)N/N=C/C(Br)=C/c1ccccc1	48	0	0
O=C(c1ccc(Cl)cc1Cl)C1(n2cncn2)Oc2ccccc2C1O (stereo not given)	0	-	-
CCn1nnnc1SCC(=O)N1CCOCC1	28	0	0
C=CCn1c(SCC(=O)N2CCc3ccccc3C2)nc2sc(C)cc2c1=O	32.8	0	0
CC(=O)NCCOc1ccc2oc3ccccc3c2c1	47.1	0	0
COc1ccc(N2CCN(C(=O)c3ccc(NS(=O)(=O)c4cccc(F)c4)cc3)CC2)cc1	18.8	0	0
SMILES	Measles CPE	PTPN22 inh 2	LYP act
O=C(O)CC(C(=O)O)c1cn(Cc2ccccc2)c2ccccc12 (stereo not given)	0	0	0
Cc1ccc2nc(NC(=O)c3cccs3)sc2c1	0	-	-
CN1CCN(CC(=O)N(C)c2nc(-c3ccccc3)cs2)CC1	0	0	0
Cc1ccccc1OCC(=O)NNC(=O)CN1C(=O)c2ccccc2C1=O	0	-	-
c1ccc(CCn2nnnc2CN2CCCc3ccccc32)cc1	0	0	0
COC(=O)CSc1nc(N)c2c3c(sc2n1)CCCC3	0	-	-
Cc1cc(C)n(-c2ccc(C(=O)OCC(=O)Nc3ccc([N+](=O)[O-])cc3)cc2)n1	44	-	-
CCOC(=O)C(=O)NNc1ccccc1C	0	-	-
CC1CCCC(C)N1S(=O)(=O)c1ccc(NC(=O)CNCC2CCCO2)cc1 (stereo not given)	0	0	0
Nc1c(C(=O)C2CC2)sc2nc(-c3ccccc3)cc(C(F)(F)F)c12	0	0	0
N#Cc1ccc(C(=O)NCC(c2ccco2)N2CCCC2)cc1 (stereo not given)	0	0	0
C=CCn1c(-c2ccco2)n[nH]c1=S	0	0	0
CCc1ccc(OCCNC(=O)c2ccc(S(=O)(=O)N(C)C)cc2)cc1	0	0	0
O=C1C[C@@H](c2ccc(O)cc2)Oc2cc(O)cc(O)c21	31.3	-	-
CC(=O)NC1(C(F)(F)F)C(=O)Nc2c1c(=O)n(C)c(=O)n2C (stereo not given)	0	0	0
CSCCC(=O)N1C(C)CCCC1C(=O)O (stereo not given)	26.5	0	0
COc1cc(C)c(Br)cc1S(=O)(=O)NCc1ccccc1	0	0	0
CC(=O)Nc1ccc(NC(=O)c2ccccc2CC[N+](=O)[O-])cc1	0	42	0
Cc1ccc(CN2CC34C=CC(O3)C(C(=O)NCc3ccco3)C4C2=O)cc1 (stereo not given)	30.5	0	0
O=C(N/N=C/c1sc(=O)n(-c2ccccc2)c1Cl)c1ccncc1	0	-	-
Cc1cccc(N(C(=O)CCC(=O)Nc2cc(C)on2)C(C(=O)NC2CCCC2)c2ccncc2)c1 (stereo not given)	0	-	-
CCn1c(=O)[nH]c2ccccc2c1=O	0	0	0

High-throughput results (PubChem)
